Molecules are shown by their SMILES.

In test [1] the target is T1, Inhibitor of nuclear factor kappa-B kinase subunit epsilon (Homo sapiens) (UniProt Q14164).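 Further: reported values are averaged percent inhibition figures against human IKKε.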
T1 sequence (whole entry): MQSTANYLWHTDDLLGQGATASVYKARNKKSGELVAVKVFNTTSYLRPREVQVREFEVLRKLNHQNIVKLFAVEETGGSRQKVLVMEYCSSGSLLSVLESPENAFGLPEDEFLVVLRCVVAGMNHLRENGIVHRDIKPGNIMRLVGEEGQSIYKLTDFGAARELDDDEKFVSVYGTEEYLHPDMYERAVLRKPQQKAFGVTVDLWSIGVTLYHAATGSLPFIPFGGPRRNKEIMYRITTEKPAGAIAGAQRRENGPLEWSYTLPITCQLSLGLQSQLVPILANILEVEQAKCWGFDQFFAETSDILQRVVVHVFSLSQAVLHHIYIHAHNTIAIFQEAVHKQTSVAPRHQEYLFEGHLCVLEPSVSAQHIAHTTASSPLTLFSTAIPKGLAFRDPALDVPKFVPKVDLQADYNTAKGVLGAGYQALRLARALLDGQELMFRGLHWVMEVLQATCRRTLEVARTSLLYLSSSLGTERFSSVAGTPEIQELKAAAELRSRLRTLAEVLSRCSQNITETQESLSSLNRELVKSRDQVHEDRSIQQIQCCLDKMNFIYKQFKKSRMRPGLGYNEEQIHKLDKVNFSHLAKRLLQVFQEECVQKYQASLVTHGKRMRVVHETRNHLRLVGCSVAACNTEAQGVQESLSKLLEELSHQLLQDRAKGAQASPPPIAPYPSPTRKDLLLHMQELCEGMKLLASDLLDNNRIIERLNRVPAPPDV
Particulars: at 1 µM.

In test [2] the target is T2, Serine/threonine-protein kinase Nek1 (Homo sapiens) (UniProt Q96PY6).
T2 sequence (whole entry): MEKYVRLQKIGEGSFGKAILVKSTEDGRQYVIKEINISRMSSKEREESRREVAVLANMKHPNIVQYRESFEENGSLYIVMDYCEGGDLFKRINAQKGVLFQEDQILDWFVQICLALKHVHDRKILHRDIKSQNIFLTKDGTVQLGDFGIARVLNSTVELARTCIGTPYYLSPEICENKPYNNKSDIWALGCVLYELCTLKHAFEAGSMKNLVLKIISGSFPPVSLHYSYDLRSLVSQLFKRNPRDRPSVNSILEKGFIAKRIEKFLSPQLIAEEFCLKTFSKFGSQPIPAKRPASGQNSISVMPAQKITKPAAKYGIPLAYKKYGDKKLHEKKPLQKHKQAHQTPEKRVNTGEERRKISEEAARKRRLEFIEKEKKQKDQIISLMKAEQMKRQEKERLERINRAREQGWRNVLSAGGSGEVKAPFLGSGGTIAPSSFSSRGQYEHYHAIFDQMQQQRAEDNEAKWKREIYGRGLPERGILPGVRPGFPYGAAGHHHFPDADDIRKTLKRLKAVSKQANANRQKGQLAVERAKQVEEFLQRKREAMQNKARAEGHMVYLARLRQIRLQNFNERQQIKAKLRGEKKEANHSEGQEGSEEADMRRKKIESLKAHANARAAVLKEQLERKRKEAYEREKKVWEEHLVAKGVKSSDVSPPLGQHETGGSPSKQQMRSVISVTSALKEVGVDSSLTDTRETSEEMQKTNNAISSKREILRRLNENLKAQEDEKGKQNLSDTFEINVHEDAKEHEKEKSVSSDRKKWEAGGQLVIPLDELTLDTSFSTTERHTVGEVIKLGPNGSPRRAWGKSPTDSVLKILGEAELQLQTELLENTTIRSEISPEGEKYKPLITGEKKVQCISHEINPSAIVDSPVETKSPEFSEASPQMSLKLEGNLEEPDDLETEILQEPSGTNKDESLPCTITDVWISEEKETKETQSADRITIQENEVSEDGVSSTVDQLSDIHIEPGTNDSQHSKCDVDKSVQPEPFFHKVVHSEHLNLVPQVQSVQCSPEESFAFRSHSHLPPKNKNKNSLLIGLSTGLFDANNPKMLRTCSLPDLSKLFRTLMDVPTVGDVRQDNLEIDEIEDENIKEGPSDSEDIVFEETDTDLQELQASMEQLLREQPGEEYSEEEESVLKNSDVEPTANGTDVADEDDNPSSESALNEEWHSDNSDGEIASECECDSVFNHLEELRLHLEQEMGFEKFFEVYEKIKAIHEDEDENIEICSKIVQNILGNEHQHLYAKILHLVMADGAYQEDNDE
Particulars: at 0.1 µM.

The target in test [3] is T2, Serine/threonine-protein kinase Nek1 (Homo sapiens). Particulars: at 1 µM.
Test [4] has as its target T3, Serine/threonine-protein kinase Nek2 (Homo sapiens) (UniProt P51955).
T3 sequence (whole entry): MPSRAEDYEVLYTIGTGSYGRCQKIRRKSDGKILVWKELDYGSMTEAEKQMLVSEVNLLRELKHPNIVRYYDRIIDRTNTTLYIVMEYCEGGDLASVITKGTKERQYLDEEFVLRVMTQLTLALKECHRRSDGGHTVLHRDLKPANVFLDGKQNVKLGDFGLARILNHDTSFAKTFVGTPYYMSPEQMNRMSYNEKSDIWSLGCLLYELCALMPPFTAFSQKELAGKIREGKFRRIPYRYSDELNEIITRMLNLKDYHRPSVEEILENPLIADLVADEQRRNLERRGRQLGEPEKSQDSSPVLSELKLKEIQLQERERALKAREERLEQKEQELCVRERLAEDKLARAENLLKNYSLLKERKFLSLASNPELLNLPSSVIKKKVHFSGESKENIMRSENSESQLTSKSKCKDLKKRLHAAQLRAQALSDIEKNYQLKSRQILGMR
Particulars: at 0.1 µM.

Test [5] deals with T3, Serine/threonine-protein kinase Nek2 (Homo sapiens). Particulars: at 1 µM.
The target in test [6] is Serine/threonine-protein kinase Nek6 (Homo sapiens) (UniProt Q9HC98). Particulars: at 0.1 µM.
Test [7] shares this target. Particulars: at 1 µM.
In test [8] the target is Serine/threonine-protein kinase Nek7 (Homo sapiens) (UniProt Q8TDX7). The conditions noted are these: at 0.1 µM.
The target is the same in test [9]. Particulars: at 1 µM.
For test [10], the target named is T4, Serine/threonine-protein kinase Nek9 (Homo sapiens) (UniProt Q8TD19).
T4 sequence (whole entry): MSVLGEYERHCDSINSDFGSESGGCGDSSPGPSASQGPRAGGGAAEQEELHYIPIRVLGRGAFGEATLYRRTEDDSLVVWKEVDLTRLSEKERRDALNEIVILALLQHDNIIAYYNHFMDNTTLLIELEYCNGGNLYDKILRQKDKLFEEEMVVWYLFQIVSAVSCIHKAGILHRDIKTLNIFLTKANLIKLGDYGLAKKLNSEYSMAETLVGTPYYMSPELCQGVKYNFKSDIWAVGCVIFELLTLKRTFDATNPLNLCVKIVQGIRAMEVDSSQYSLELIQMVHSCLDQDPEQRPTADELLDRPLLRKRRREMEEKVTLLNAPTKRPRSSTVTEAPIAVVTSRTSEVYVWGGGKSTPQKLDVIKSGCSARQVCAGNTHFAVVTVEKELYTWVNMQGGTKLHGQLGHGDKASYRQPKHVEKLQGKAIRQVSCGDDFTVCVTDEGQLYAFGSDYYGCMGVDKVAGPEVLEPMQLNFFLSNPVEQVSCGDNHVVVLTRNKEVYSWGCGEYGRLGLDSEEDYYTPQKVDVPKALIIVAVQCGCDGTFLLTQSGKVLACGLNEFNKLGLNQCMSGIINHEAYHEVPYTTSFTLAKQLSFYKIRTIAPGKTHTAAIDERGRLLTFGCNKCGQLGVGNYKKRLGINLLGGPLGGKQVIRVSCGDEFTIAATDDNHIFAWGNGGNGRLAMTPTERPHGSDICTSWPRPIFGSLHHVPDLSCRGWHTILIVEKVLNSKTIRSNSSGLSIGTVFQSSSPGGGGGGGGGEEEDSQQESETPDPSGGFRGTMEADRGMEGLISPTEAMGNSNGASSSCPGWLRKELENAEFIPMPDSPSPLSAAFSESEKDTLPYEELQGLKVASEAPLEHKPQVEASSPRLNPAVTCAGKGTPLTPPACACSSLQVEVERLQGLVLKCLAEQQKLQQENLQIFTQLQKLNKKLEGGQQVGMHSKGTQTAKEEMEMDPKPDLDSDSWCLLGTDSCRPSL
Particulars: at 0.1 µM.

The target of test [11] is T4, Serine/threonine-protein kinase Nek9 (Homo sapiens). Particulars: at 1 µM.
Test [12] addresses Serine/threonine-protein kinase PLK1 (Homo sapiens) (UniProt P53350). The conditions noted are these: at 0.1 µM.
The target is the same in test [13]. Particulars: at 1 µM.
Test [14] addresses T5, Dual specificity protein kinase TTK (Homo sapiens) (UniProt P33981).
T5 sequence (whole entry): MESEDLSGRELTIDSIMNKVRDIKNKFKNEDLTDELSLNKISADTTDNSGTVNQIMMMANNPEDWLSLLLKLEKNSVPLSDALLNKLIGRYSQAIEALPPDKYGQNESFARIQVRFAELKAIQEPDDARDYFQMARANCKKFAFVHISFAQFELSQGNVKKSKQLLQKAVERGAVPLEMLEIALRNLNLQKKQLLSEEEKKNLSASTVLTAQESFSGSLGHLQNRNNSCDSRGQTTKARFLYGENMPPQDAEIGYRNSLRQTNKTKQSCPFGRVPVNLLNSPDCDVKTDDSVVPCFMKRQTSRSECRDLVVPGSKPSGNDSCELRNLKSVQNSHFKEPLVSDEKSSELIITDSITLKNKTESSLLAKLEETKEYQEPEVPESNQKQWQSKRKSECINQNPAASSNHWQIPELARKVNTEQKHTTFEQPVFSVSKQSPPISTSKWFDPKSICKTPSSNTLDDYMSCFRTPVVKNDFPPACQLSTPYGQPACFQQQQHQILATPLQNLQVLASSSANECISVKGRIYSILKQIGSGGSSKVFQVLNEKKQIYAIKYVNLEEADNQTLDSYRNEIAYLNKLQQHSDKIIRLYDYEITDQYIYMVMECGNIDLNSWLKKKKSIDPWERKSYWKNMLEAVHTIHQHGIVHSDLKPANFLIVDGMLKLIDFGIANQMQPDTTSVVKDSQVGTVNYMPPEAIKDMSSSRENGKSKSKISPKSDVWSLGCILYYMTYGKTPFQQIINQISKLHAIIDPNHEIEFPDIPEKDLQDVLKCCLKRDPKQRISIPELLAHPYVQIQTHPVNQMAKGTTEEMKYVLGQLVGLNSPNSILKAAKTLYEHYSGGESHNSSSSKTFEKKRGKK
Particulars: at 0.1 µM.

For test [15], the system named is T6, Receptor-type tyrosine-protein kinase FLT3 (Homo sapiens), P36888 [D835Y].
T6 sequence (whole entry): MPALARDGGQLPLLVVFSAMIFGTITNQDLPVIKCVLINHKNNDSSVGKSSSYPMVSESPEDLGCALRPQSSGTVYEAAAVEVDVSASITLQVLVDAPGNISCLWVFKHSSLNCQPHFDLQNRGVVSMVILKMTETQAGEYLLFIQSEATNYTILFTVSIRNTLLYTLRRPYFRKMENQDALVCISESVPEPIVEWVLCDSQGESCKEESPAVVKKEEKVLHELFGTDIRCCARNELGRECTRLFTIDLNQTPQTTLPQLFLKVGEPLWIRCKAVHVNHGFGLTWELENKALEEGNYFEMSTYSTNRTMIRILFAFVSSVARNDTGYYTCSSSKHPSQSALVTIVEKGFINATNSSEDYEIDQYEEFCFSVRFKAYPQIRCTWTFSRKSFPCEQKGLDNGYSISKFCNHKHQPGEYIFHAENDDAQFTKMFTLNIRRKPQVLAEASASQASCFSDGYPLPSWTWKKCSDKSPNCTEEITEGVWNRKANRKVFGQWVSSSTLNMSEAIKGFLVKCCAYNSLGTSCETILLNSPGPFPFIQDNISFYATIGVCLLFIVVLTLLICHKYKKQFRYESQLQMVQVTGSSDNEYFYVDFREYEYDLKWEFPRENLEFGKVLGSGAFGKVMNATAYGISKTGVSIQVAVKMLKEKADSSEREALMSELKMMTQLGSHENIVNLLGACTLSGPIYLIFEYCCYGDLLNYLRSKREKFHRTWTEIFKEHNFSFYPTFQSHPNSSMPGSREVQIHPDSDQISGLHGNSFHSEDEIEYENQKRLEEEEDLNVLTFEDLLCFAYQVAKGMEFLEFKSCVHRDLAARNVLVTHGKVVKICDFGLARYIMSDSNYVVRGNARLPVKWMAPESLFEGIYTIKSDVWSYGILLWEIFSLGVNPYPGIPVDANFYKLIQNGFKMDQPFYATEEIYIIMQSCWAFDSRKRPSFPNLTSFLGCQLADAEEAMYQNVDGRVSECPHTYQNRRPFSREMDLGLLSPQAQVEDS
The conditions noted are these: at 1 µM.

The target in test [16] is Vascular endothelial growth factor receptor 3 (Homo sapiens) (UniProt P35916). Particulars: at 0.1 µM.
Test [17] has the same target. The conditions noted are these: at 1 µM.
For test [18], the target named is Macrophage colony-stimulating factor 1 receptor (Homo sapiens) (UniProt P07333). The conditions noted are these: at 0.1 µM.
For test [19] the target is unchanged. The conditions noted are these: at 1 µM.
For test [20], the target named is Tyrosine-protein kinase Fyn (Homo sapiens) (UniProt P06241). Particulars: at 0.1 µM.
Tyrosine-protein kinase Fyn (Homo sapiens), sequence (P06241 2-537 limits assumed): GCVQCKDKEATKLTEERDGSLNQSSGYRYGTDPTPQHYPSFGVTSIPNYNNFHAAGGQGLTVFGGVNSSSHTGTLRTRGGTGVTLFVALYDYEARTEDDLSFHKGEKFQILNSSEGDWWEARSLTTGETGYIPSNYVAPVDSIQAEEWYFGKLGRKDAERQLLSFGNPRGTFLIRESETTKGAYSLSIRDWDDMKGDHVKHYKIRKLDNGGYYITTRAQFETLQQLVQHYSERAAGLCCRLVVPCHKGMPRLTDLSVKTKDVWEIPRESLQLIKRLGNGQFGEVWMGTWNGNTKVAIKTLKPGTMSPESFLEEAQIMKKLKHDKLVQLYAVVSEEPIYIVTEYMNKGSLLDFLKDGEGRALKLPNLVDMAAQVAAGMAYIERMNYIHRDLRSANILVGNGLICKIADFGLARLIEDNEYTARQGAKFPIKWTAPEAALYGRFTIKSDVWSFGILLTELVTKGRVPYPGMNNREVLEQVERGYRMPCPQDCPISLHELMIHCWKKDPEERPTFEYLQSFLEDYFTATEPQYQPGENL

Vascular endothelial growth factor receptor 3 (Homo sapiens), sequence (P35916 whole entry): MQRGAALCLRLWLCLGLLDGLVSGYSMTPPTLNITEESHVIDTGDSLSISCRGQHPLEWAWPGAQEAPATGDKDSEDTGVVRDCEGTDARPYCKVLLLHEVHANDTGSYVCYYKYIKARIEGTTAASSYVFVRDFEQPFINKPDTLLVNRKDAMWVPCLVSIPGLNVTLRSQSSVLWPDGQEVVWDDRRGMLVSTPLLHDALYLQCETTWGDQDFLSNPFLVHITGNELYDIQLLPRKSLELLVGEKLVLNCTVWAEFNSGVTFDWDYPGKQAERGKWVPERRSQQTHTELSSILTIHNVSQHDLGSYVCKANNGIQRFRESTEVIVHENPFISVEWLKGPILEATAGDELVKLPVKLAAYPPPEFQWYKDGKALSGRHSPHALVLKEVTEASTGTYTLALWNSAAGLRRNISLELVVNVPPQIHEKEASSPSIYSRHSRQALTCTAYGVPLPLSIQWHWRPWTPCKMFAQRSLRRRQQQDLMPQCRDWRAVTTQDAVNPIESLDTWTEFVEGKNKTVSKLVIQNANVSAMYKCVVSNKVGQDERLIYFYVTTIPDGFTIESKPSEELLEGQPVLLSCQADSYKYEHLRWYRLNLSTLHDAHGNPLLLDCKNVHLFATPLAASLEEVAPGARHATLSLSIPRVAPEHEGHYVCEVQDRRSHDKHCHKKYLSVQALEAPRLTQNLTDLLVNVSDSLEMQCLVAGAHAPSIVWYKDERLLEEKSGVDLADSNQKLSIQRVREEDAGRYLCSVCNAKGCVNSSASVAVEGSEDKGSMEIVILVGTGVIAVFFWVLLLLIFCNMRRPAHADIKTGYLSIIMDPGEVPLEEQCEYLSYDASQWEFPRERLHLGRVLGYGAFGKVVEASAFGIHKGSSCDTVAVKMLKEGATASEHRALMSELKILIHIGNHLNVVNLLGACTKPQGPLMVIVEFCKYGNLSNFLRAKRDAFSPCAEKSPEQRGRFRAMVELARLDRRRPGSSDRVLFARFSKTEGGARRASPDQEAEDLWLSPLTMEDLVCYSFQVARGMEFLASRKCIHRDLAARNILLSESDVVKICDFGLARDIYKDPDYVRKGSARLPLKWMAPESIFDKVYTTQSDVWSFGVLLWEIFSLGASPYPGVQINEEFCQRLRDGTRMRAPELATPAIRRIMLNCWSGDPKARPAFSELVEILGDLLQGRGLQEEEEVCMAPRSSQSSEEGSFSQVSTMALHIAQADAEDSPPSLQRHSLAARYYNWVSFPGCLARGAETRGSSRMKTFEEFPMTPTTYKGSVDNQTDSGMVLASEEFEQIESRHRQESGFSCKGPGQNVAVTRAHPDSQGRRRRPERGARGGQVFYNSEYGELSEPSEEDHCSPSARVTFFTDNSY
Macrophage colony-stimulating factor 1 receptor (Homo sapiens), sequence (P07333 whole entry): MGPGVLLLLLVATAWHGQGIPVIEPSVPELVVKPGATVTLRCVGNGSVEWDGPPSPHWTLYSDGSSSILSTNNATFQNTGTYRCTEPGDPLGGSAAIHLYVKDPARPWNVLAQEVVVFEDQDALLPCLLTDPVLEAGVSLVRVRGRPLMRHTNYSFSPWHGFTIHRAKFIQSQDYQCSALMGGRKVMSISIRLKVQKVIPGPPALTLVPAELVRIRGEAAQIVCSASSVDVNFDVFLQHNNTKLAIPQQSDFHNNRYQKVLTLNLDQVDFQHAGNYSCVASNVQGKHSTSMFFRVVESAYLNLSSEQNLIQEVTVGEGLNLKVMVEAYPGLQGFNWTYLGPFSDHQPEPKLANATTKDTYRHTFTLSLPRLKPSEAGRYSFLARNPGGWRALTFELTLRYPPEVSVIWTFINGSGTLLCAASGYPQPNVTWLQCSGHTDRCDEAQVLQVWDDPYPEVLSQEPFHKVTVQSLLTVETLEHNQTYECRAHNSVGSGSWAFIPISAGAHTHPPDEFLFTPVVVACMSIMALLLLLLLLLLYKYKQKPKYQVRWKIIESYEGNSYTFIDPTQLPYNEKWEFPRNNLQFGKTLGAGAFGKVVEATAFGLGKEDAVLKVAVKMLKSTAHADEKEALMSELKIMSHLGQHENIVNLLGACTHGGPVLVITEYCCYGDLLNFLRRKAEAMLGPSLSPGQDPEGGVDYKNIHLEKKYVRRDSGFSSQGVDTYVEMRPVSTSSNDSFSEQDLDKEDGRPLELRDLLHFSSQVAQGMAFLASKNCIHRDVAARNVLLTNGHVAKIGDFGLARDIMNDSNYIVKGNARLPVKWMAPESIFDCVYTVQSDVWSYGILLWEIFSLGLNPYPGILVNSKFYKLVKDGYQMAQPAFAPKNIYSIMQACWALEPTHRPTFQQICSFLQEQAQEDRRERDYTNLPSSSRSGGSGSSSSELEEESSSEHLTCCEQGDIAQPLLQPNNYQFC
Serine/threonine-protein kinase Nek7 (Homo sapiens), sequence (Q8TDX7 whole entry, looked up): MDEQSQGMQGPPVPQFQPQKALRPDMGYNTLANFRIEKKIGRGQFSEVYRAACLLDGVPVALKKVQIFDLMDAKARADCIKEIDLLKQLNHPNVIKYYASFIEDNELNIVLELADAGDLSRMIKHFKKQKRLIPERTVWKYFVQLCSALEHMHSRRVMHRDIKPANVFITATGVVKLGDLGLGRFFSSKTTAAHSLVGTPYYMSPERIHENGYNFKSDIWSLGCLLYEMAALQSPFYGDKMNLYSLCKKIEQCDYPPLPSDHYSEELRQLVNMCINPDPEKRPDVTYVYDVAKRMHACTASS
Serine/threonine-protein kinase Nek6 (Homo sapiens), sequence (Q9HC98 whole entry): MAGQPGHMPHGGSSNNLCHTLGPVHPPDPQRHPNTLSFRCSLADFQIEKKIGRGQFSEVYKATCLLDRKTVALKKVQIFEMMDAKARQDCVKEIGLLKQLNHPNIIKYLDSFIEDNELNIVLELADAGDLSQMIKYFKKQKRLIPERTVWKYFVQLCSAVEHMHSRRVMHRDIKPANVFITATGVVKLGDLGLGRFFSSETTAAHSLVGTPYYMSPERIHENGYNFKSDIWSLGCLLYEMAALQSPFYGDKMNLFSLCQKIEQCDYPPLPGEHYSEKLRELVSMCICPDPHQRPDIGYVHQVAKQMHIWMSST
Serine/threonine-protein kinase PLK1 (Homo sapiens), sequence (P53350 whole entry): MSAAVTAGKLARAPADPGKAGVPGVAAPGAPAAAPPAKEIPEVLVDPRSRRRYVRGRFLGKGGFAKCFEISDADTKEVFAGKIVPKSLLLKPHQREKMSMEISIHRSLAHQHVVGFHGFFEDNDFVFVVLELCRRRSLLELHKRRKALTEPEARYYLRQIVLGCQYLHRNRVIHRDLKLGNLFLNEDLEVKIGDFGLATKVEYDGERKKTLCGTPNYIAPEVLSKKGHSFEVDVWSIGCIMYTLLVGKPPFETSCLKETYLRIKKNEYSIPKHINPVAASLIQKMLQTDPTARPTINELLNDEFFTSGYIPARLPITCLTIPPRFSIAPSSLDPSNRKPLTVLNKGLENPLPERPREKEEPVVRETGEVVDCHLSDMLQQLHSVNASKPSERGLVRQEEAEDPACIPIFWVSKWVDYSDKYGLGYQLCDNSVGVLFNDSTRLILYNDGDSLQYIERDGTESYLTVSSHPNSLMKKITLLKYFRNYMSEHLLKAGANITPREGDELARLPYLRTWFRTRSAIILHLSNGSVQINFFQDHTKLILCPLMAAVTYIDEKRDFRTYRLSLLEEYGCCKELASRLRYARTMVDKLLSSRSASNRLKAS

One may read the inhibition as the drop in the measured response relative to a control, in per cent. As to `COc1cc(/C=N/Nc2ncnc3c2cnn3C(C)C)ccc1O`, the inhibition came to 1.92% in [1]; 2.42% in [2]; 10.4% in [3]; 2.62% in [4]; 6.4% in test [5]; 2.57% in test [6]. The inhibition is 1.52% in [7]; 5.39% in test [8]; 2.72% in [9]; -0.27% in test [10]; 5.67% in [11]; 3.79% in [12]. Also, the inhibition in [13] was 4.86%; in [14] it was 4.56%; in test [15] it was 23.1%; in test [16], 13.8%; in test [17], 22.1%; in test [18], 8.23%. The inhibition in [19] was 42.3%; in test [20], 8.53%.

These data come from ChEMBL document CHEMBL1961873, “Compounds: GSK PKIS; Assays: Nanosyn kinase panel” (2012).
